Test results reported in PubChem BioAssay AID1159580 (chemical genetic matrix, 2015).
“And” between values parts separate entries of the source, which are not always exact repeats. Equal entries are not always repeated. About 2,000 (36%) of roughly 5,500 compounds were called active. Another 18% or so got no clear call; they are omitted. Cut-off read from the data, not from the text of the source: active = normalized growth mostly below about 0.91 (no sharp cut-off); inconclusive = no clear call, values can overlap the other calls; inactive = mostly above about 0.92. This is one part of the list.

Assay: chemical genetic growth profiling, strain panel (AID 1159580);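 note: tested at 20 µM; growth read once vehicle control cultures reached saturation at 30 °C; 1 = growth at the plate median or of vehicle wells; lower values mean less growth of the strain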
Conditions: growth OD

Measured: normalized growth

CC(CN1c2ccccc2Sc2ccccc21)N(C)C (configuration not stated)
inactive: S. cerevisiae deletion strains, locus YKL009W, strain mrt4, stronger effect = lower value 0.924 | S. cerevisiae deletion strains, locus YKL068W, stronger effect = lower value 0.982 | S. cerevisiae deletion strains, locus YKL085W, strain MDH1 (second series), stronger effect = lower value 0.965 | S. cerevisiae deletion strains, locus YKL085W, strain MDH1, stronger effect = lower value 0.965 | S. cerevisiae deletion strains, locus YKL160W, strain elf1, stronger effect = lower value 0.913 | S. cerevisiae deletion strains, locus YKL190W, strain CNB1, stronger effect = lower value 0.995 | S. cerevisiae deletion strains, locus YKR001C, strain vps1, stronger effect = lower value 0.968 | S. cerevisiae deletion strains, locus YKR026C, strain gcn3, stronger effect = lower value 0.972 | S. cerevisiae deletion strains, locus YKR091W, strain srl3, stronger effect = lower value 0.983 | S. cerevisiae deletion strains, locus YLL026W, stronger effect = lower value 0.943 | S. cerevisiae deletion strains, locus YLL041C, strain sdh2, stronger effect = lower value 0.982 | S. cerevisiae deletion strains, locus YLR027C, strain aat2, stronger effect = lower value 0.932 | S. cerevisiae deletion strains, locus YLR039C, strain RIC1, stronger effect = lower value 1.23 | S. cerevisiae deletion strains, locus YLR058C, strain SHM2, stronger effect = lower value 0.957 | S. cerevisiae deletion strains, locus YLR102C, strain apc9, stronger effect = lower value 0.981 | S. cerevisiae deletion strains, locus YLR113W, strain HOG1, stronger effect = lower value 1.03 | S. cerevisiae deletion strains, locus YLR221C, strain rsa3, stronger effect = lower value 0.969 | S. cerevisiae deletion strains, locus YLR258W, strain gsy2, stronger effect = lower value 0.974 | S. cerevisiae deletion strains, locus YLR262C, strain YPT6 (second series), stronger effect = lower value 1.07 | S. cerevisiae deletion strains, locus YLR262C, strain YPT6, stronger effect = lower value 1.34 | S. cerevisiae deletion strains, locus YLR268W, strain sec22, stronger effect = lower value 0.947 | S. cerevisiae deletion strains, locus YLR320W, strain mms22, stronger effect = lower value 0.944 | S. cerevisiae deletion strains, locus YLR330W, strain CHS5, stronger effect = lower value 0.993 | S. cerevisiae deletion strains, locus YLR342W, strain FKS1 (second series), stronger effect = lower value 0.928 | S. cerevisiae deletion strains, locus YLR357W, strain rsc2, stronger effect = lower value 0.99 | S. cerevisiae deletion strains, locus YLR370C, strain arc18, stronger effect = lower value 0.938 | S. cerevisiae deletion strains, locus YLR371W, strain rom2, stronger effect = lower value 0.962 | S. cerevisiae deletion strains, locus YLR384C, strain iki3, stronger effect = lower value 0.968 | S. cerevisiae deletion strains, locus YLR418C, strain cdc73, stronger effect = lower value 0.955 | S. cerevisiae deletion strains, locus YML016C, strain PPZ1, stronger effect = lower value 0.985 | S. cerevisiae deletion strains, locus YML032C, strain rad52, stronger effect = lower value 0.908 | S. cerevisiae deletion strains, locus YML120C, strain ndi1, stronger effect = lower value 0.921 | S. cerevisiae deletion strains, locus YML124C, strain tub3, stronger effect = lower value 0.983 | S. cerevisiae deletion strains, locus YMR058W, strain fet3, stronger effect = lower value 0.94 | S. cerevisiae deletion strains, locus YMR078C, strain ctf18, stronger effect = lower value 0.98 | S. cerevisiae deletion strains, locus YMR125W, strain sto1, stronger effect = lower value 0.988 | S. cerevisiae deletion strains, locus YMR129W, stronger effect = lower value 0.97 | S. cerevisiae deletion strains, locus YMR205C, strain PFK2, stronger effect = lower value 0.968 | S. cerevisiae deletion strains, locus YMR223W, strain ubp8, stronger effect = lower value 0.992 | S. cerevisiae deletion strains, locus YMR231W, strain pep5, stronger effect = lower value 0.983 | S. cerevisiae deletion strains, locus YMR263W, strain SAP30, stronger effect = lower value 0.999 | S. cerevisiae deletion strains, locus YMR307W, strain GAS1, stronger effect = lower value 1.12 | S. cerevisiae deletion strains, locus YNL067W, strain RPL9B, stronger effect = lower value 0.924 | S. cerevisiae deletion strains, locus YNL071W, strain lat1, stronger effect = lower value 0.969 | S. cerevisiae deletion strains, locus YNL128W, strain TEP1, stronger effect = lower value 1.02 | S. cerevisiae deletion strains, locus YNL175C, strain NOP13, stronger effect = lower value 1.01 | S. cerevisiae deletion strains, locus YNL183C, strain NPR1, stronger effect = lower value 0.964 | S. cerevisiae deletion strains, locus YNL197C, strain WHI3, stronger effect = lower value 1.01 | S. cerevisiae deletion strains, locus YNL209W, strain ssb2, stronger effect = lower value 0.962 | S. cerevisiae deletion strains, locus YNL224C, strain SQS1, stronger effect = lower value 1.01 | S. cerevisiae deletion strains, locus YNL233W, strain BNI4, stronger effect = lower value 0.925 | S. cerevisiae deletion strains, locus YNL248C, strain rpa49, stronger effect = lower value 0.971 | S. cerevisiae deletion strains, locus YNL250W, strain rad50, stronger effect = lower value 0.958 | S. cerevisiae deletion strains, locus YNL271C, strain bni1, stronger effect = lower value 0.973 | S. cerevisiae deletion strains, locus YNL298W, strain CLA4, stronger effect = lower value 0.978 | S. cerevisiae deletion strains, locus YNL307C, strain MCK1, stronger effect = lower value 0.958 | S. cerevisiae deletion strains, locus YNL322C, strain KRE1 (second series), stronger effect = lower value 0.976 | S. cerevisiae deletion strains, locus YNR049C, strain mso1, stronger effect = lower value 0.977 | S. cerevisiae deletion strains, locus YNR052C, strain pop2, stronger effect = lower value 0.976 | S. cerevisiae deletion strains, locus YOL006C, strain TOP1, stronger effect = lower value 0.79 | S. cerevisiae deletion strains, locus YOL012C, strain htz1 1.06 | S. cerevisiae deletion strains, locus YOL147C, strain pex11, stronger effect = lower value 0.976 | S. cerevisiae deletion strains, locus YOR061W, strain CKA2, stronger effect = lower value 0.955 | S. cerevisiae deletion strains, locus YOR069W, strain VPS5, stronger effect = lower value 0.986 | S. cerevisiae deletion strains, locus YOR070C, strain gyp1, stronger effect = lower value 0.965 | S. cerevisiae deletion strains, locus YOR080W, strain dia2, stronger effect = lower value 0.963 | S. cerevisiae deletion strains, locus YOR083W, strain WHI5 (second series), stronger effect = lower value 1.02 | S. cerevisiae deletion strains, locus YOR083W, strain WHI5, stronger effect = lower value 0.898 | S. cerevisiae deletion strains, locus YOR106W, strain vam3, stronger effect = lower value 0.884 | S. cerevisiae deletion strains, locus YOR136W, strain idh2, stronger effect = lower value 0.968 | S. cerevisiae deletion strains, locus YOR144C, strain elg1, stronger effect = lower value 0.989 | S. cerevisiae deletion strains, locus YOR184W, strain ser1, stronger effect = lower value 1.01 | S. cerevisiae deletion strains, locus YOR231W, strain MKK1, stronger effect = lower value 1.01 | S. cerevisiae deletion strains, locus YOR265W, strain rbl2, stronger effect = lower value 0.955 | S. cerevisiae deletion strains, locus YOR270C, strain vph1, stronger effect = lower value 0.998 | S. cerevisiae deletion strains, locus YOR290C, strain snf2, stronger effect = lower value 0.96 | S. cerevisiae deletion strains, locus YOR316C, strain cot1, stronger effect = lower value 0.97 | S. cerevisiae deletion strains, locus YPL106C, strain sse1, stronger effect = lower value 0.929 | S. cerevisiae deletion strains, locus YPL240C, strain hsp82, stronger effect = lower value 0.965 | S. cerevisiae deletion strains, locus YPL241C, strain CIN2, stronger effect = lower value 0.989 and 0.995 | S. cerevisiae deletion strains, locus YPL256C, strain CLN2, stronger effect = lower value 1.07 | S. cerevisiae deletion strains, locus YPR119W, strain clb2, stronger effect = lower value 0.971 | S. cerevisiae deletion strains, locus YPR141C, strain kar3, stronger effect = lower value 0.976 | S. cerevisiae deletion strains, locus YPR163C, strain tif3, stronger effect = lower value 0.928 | S. cerevisiae deletion strains, locus YPR167C, strain met16, stronger effect = lower value 0.97 | S. cerevisiae deletion strains, strain wtn01, stronger effect = lower value 0.957 | S. cerevisiae strains, strain wild type, stronger effect = lower value 0.975
active: S. cerevisiae deletion strains, locus YLL001W, strain dnm1, stronger effect = lower value 0.879 | S. cerevisiae deletion strains, locus YLR342W, strain FKS1, stronger effect = lower value 0.844 | S. cerevisiae deletion strains, locus YOR001W, strain rrp6, stronger effect = lower value 0.889 | S. cerevisiae deletion strains, locus YPL051W, strain arl3, stronger effect = lower value 0.863 | S. cerevisiae deletion strains, locus YPL078C, strain atp4, stronger effect = lower value 0.838
